Data as given in PubChem BioAssay AID493209 (National Center for Advancing Translational Sciences (NCATS), 2011).
Activity calls are given as the source filed them.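 How the source made its calls: active means compounds that raised 12-lipoxygenase product formation in the cuvette follow-up test, with a fitted potency; inactive means the rest, inconclusive results apart.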

What follows are compounds tested against Polyunsaturated fatty acid lipoxygenase ALOX12 (Homo sapiens) (UniProt P18054) (assay: Activators of 12-hLO (12-human lipoxygenase): 12hLO Cuvette-Based Hit Validation Assay of Followup Compounds). Details: purified 12-hLO, cuvette UV 234 nm product formation.
Method: The enzyme activity of 12-hLO was determined by a direct measurement of product formation by monitoring the absorbance at 234 nm in a 2 mL cuvette. IC50 values of inhibitors were obtained by measuring the enzymatic rate at a variety of concentrations (Carroll et al, Segraves et al). This assay was used to validate active or inconclusive putative activators identified in the primary screen (see related BioAssay AIDs). Assay Provider: Holman, T.R., University of California, Santa Cruz Screening Center PI: Austin, Christopher P. Screening Center: NIH Chemical Genomics Center
For control experiments, 2 mL of substrate buffer (10 uM arachidonic acid / 25 mM HEPES / 0.01% (v/v) Triton X-100, pH 8.0) was aliquoted in a cuvette with a magnetic stir bar. After equilibrium was ensured, an aliquot of inhibitor solvent was added (DMSO), and equilibrium was once again assured. The reaction was started by adding enzyme to the cuvette and the reaction was followed until completed. The inhibition experiments were performed as above, except the actual inhibitory compound was added instead of vehicle. To achieve an IC50, typically 5 concentrations of the inhibitor were studied. If the inhibitor concentration was constant, then five different reaction volumes were used. Step \ Parameter \ Value \ Description 1; UV-Vis; 234 nm; Equilibration 2; Reagent; 2 mL; Substrate buffer 3; UV-Vis; 234 nm; Equilibration 4; Reagent; varies; Compound 5; UV-Vis; 234 nm; Equilibration 6; Reagent; 50-200 nM; Enzyme 12-hLO 7; UV-Vis; 234 nm; Enzymatic reaction Step \ Notes 1; Blank cuvette to air. 2; 10 uM AA, 25 mM HEPES, 0.01% Triton X-100, pH 8. 3; No change in absorbance ensured. 4; Compound vehicle or compound in various concentrations depending on potency. 5; No change in absorbance ensured. 6; Enzyme concentration to achieve reaction rate between 0.02 and 0.04 AU/s. 7; Enzymatic reaction visualized until completion.

Sequence of Polyunsaturated fatty acid lipoxygenase ALOX12 (Homo sapiens) (P18054 whole entry, looked up): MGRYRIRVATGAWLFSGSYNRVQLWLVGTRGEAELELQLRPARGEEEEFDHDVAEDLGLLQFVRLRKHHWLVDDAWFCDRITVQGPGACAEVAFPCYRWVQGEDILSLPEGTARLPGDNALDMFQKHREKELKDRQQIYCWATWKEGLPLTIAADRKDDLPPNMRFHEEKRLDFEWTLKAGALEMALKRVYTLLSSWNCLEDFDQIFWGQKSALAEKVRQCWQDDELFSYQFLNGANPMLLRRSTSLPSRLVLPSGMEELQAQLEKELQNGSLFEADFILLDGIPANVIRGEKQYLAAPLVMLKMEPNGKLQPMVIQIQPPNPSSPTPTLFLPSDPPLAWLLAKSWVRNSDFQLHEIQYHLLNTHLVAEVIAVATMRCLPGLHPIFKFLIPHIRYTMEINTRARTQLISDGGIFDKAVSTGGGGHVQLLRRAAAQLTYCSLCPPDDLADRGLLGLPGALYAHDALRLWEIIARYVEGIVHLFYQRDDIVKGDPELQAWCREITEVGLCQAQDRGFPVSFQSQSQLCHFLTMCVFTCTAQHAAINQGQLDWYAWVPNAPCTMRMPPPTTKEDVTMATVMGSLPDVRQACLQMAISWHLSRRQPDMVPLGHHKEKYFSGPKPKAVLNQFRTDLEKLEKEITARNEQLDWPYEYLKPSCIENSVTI

Row | Compound | outcome | Potency
1 | Cc1cc(C)c2cc(CN(Cc3nnnn3C3CCCCC3)CC3CCCO3)c(=O)[nH]c2c1 (centres undefined) | inactive | –
2 | COc1ccc(C(Nc2ccccn2)c2c(NC(=O)c3ccco3)sc(C)c2C)cc1 (centres undefined) | inactive | –
3 | O=C(Nc1nnc(-c2ccc(Cl)cc2)o1)c1ccccc1Br | inactive | –
4 | COc1ccc(-c2n[nH]c(C(F)(F)F)c2-c2cc3ccccc3o2)c(O)c1 | inactive | –
5 | Cc1[nH]nc(-c2ccc(O)cc2O)c1Oc1ccccc1 | inactive | –
6 | CN(C)c1nccc(N(Cc2ccccc2)Cc2ccccc2)c1C#N | inactive | –
7 | O=C1c2ccccc2NC(c2ccc(Cl)cc2Cl)N1O (centres undefined) | – | 53.1 µM (active)
8 | CCOc1ccc(-c2[nH]ncc2Oc2cccc(OC)c2)c(O)c1 | inactive | –
9 | COc1ccc(-c2n[nH]c(C)c2-c2ccc(Cl)cc2)c(O)c1 | inactive | –
10 | COc1cccc(-c2cnc(NCc3cc(Cl)ccc3O)n2C)c1 | inactive | –
11 | Oc1ccc(C2=Nn3c(nnc3-c3ccco3)SC2)cc1O | inactive | –
12 | O=S(=O)(Nc1ccc(O)c(Sc2nc3ccccc3s2)c1)c1ccc(Cl)cc1 | inactive | –
13 | COc1ccc(C(=O)Nc2cc(C(=O)c3ccccc3)c(C)oc2=O)cc1 | – | 61.6 µM (active)
14 | COc1ccc(/C=C/c2nc(-c3ccccc3O)n[nH]2)cc1 | inactive | –
15 | CCc1ccc(S(=O)(=O)/N=C2/C=C(Sc3ncn[nH]3)C(=O)c3ccccc32)cc1 | inactive | –
16 | COc1cc(CNc2ccc(N3CCCC3)cc2)ccc1OCc1ccccc1 | inactive | –
17 | O=C(Nc1nnc(C2=COCCO2)o1)c1ccc(Cl)cc1 | inactive | –
18 | Cc1ccc(C(=O)/C=C/c2c[nH]c3ccccc23)cc1 | inactive | –
19 | CSc1ccc(S(=O)(=O)Nc2ccc(S(=O)(=O)Nc3ccc(C)cc3)cc2)cc1 | inactive | –
